# Measured values taken from PubChem BioAssay AID1159580 (chemical genetic matrix, 2015).
# Values joined by “and” are separate entries in the source; they are usually repeats but may differ in a detail not shown here. Equal values may be shown once. Screen size: about 5,500 compounds; about 2,000 (36%) were called active. Another 18% or so got no clear call; they are omitted. No stated cut-off is given here; in the data, active means normalized growth mostly below about 0.91 (no sharp cut-off); inconclusive means no clear call, values can overlap the other calls; inactive means mostly above about 0.92. Some of the results follow.
# Assay: chemical genetic growth profiling, strain panel (AID 1159580);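 further: tested at 20 µM; growth read once vehicle control cultures reached saturation at 30 °C; 1 = growth at the plate median or of vehicle wells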
# Settings: S. cerevisiae deletion strains, growth OD
smiles,measurement,setting,value
Cc1cccc(CN2CCN(C(c3ccccc3)c3ccc(Cl)cc3)CC2)c1 (stereo not drawn),normalized growth,"locus YAL021C, strain ccr4, stronger effect = lower value",0.543 (active)
same,normalized growth,"locus YAL026C, strain drs2, stronger effect = lower value",0.59 (active)
same,normalized growth,"locus YAL030W, strain snc1, stronger effect = lower value",0.861 (active)
same,normalized growth,"locus YBL061C, strain skt5, stronger effect = lower value",0.771 (active)
same,normalized growth,"locus YBR009C, strain hhf1, stronger effect = lower value",0.58 (active)
same,normalized growth,"locus YBR021W, strain FUR4, stronger effect = lower value",0.645 (active)
same,normalized growth,"locus YBR023C, strain chs3, stronger effect = lower value",0.701 (active)
same,normalized growth,"locus YBR171W, strain sec66, stronger effect = lower value",0.879 (active)
same,normalized growth,"locus YBR229C, strain ROT2, stronger effect = lower value",0.979 (inactive)
same,normalized growth,"locus YBR231C, strain swc5, stronger effect = lower value",0.636 (active)
same,normalized growth,"locus YBR279W, strain paf1, stronger effect = lower value",0.777 (active)
same,normalized growth,"locus YCL011C, strain gbp2, stronger effect = lower value",0.633 (active)
same,normalized growth,"locus YCL016C, strain dcc1, stronger effect = lower value",0.723 (active)
same,normalized growth,"locus YCL029C, strain bik1, stronger effect = lower value",0.961 (inactive)
same,normalized growth,"locus YCL061C, strain MRC1, stronger effect = lower value",0.902 (active)
same,normalized growth,"locus YCL069W, strain vba3, stronger effect = lower value",0.848 (active)
same,normalized growth,"locus YCR088W, strain abp1, stronger effect = lower value",0.951 (inactive)
same,normalized growth,"locus YDL005C, strain med2, stronger effect = lower value",0.999 (inactive)
same,normalized growth,"locus YDL035C, strain GPR1, stronger effect = lower value",0.815 (active)
same,normalized growth,"locus YDL040C, strain nat1, stronger effect = lower value",0.922 (active)
same,normalized growth,"locus YDL074C, strain BRE1, stronger effect = lower value",0.498 (active)
same,normalized growth,"locus YDL101C, strain DUN1, stronger effect = lower value",0.887 (active)
same,normalized growth,"locus YDL134C, strain PPH21, stronger effect = lower value",0.806 (active)
same,normalized growth,"locus YDL185W, strain tfp1, stronger effect = lower value",0.99 (inactive)
same,normalized growth,"locus YDL192W, strain arf1, stronger effect = lower value",0.772 (active)
same,normalized growth,"locus YDR001C, strain nth1, stronger effect = lower value",0.978 (inactive)
same,normalized growth,"locus YDR069C, strain doa4, stronger effect = lower value",0.787 (active)
same,normalized growth,"locus YDR101C, strain arx1, stronger effect = lower value",0.935 (inactive)
same,normalized growth,"locus YDR137W, strain rgp1, stronger effect = lower value",1.05 (inactive)
same,normalized growth,"locus YDR159W, strain sac3, stronger effect = lower value",0.925 (inactive)
same,normalized growth,"locus YDR162C, strain NBP2, stronger effect = lower value",0.737 (active)
same,normalized growth,"locus YDR195W, strain ref2",1.52 [resistant] (active)
same,normalized growth,"locus YDR297W, strain sur2, stronger effect = lower value",0.885 (active)
same,normalized growth,"locus YDR318W, strain mcm21, stronger effect = lower value",0.828 (active)
same,normalized growth,"locus YDR334W, strain swr1, stronger effect = lower value",0.903 (inactive)
same,normalized growth,"locus YDR335W, strain msn5, stronger effect = lower value",0.976 (inactive)
same,normalized growth,"locus YDR388W, stronger effect = lower value",0.648 (active)
same,normalized growth,"locus YDR392W, strain spt3, stronger effect = lower value",0.875 (inactive)
same,normalized growth,"locus YDR502C, strain sam2, stronger effect = lower value",0.85 (active)
same,normalized growth,"locus YEL003W, strain gim4, stronger effect = lower value",0.793 (active)
same,normalized growth,"locus YEL037C, strain rad23, stronger effect = lower value",0.856 (active)
same,normalized growth,"locus YEL061C, strain CIN8 (second series), stronger effect = lower value",0.978 (inactive)
same,normalized growth,"locus YEL061C, strain CIN8, stronger effect = lower value",0.968 (inactive)
same,normalized growth,"locus YER015W, strain faa2, stronger effect = lower value",0.561 (active)
same,normalized growth,"locus YER016W, strain bim1, stronger effect = lower value",0.906 (active)
same,normalized growth,"locus YER110C, stronger effect = lower value",0.99 (inactive)
same,normalized growth,"locus YER111C, strain swi4, stronger effect = lower value",0.96 (inactive)
same,normalized growth,"locus YER155C, strain BEM2 (second series), stronger effect = lower value",0.759 (active)
same,normalized growth,"locus YER155C, strain BEM2, stronger effect = lower value",0.862 (active)
same,normalized growth,"locus YER167W, strain BCK2, stronger effect = lower value",0.971 (inactive)
same,normalized growth,"locus YFR010W, strain ubp6, stronger effect = lower value",0.699 (active)
same,normalized growth,"locus YGL078C, strain dbp3, stronger effect = lower value",0.987 (inactive)
same,normalized growth,"locus YGL086W, strain mad1, stronger effect = lower value",0.832 (active)
same,normalized growth,"locus YGL167C, strain pmr1, stronger effect = lower value",0.983 (inactive)
same,normalized growth,"locus YGL173C, strain kem1, stronger effect = lower value",0.94 (inactive)
same,normalized growth,"locus YGL227W, strain vid30, stronger effect = lower value",0.963 (inactive)
same,normalized growth,"locus YGL240W, strain doc1, stronger effect = lower value",0.951 (inactive)
same,normalized growth,"locus YGL248W, strain PDE1, stronger effect = lower value",0.769 (active)
same,normalized growth,"locus YGL253W, strain hxk2, stronger effect = lower value",0.77 (active)
same,normalized growth,"locus YGR135W, strain pre9, stronger effect = lower value",0.758 (active)
same,normalized growth,"locus YGR252W, strain gcn5, stronger effect = lower value",0.471 (active)
same,normalized growth,"locus YHR013C, strain ard1, stronger effect = lower value",0.54 (active)
same,normalized growth,"locus YHR027C, strain rpn1, stronger effect = lower value",0.68 (active)
same,normalized growth,"locus YHR030C, strain SLT2, stronger effect = lower value",0.393 (active) and 0.952 (inactive)
same,normalized growth,"locus YHR079C, strain IRE1 (second series), stronger effect = lower value",0.942 (inactive)
same,normalized growth,"locus YHR079C, strain IRE1, stronger effect = lower value",0.934 (inactive)
same,normalized growth,"locus YHR094C, strain hxt1, stronger effect = lower value",0.986 (inactive)
same,normalized growth,"locus YHR129C, strain ARP1, stronger effect = lower value",0.842 (active)
same,normalized growth,"locus YHR142W, strain chs7, stronger effect = lower value",0.734 (active)
same,normalized growth,"locus YHR200W, strain rpn10, stronger effect = lower value",0.904 (active)
same,normalized growth,"locus YIL066C, strain RNR3, stronger effect = lower value",0.821 (active)
same,normalized growth,"locus YIL073C, strain SPO22, stronger effect = lower value",0.951 (inactive)
same,normalized growth,"locus YIL125W, strain kgd1, stronger effect = lower value",0.993 (inactive)
same,normalized growth,"locus YIR030C, strain dcg1, stronger effect = lower value",0.979 (inactive)
same,normalized growth,"locus YJL092W, strain hpr5, stronger effect = lower value",0.817 (active)
same,normalized growth,"locus YJL095W, strain BCK1 (second series), stronger effect = lower value",0.332 (active)
same,normalized growth,"locus YJL095W, strain BCK1, stronger effect = lower value",0.203 (active) and 0.96 (inactive)
same,normalized growth,"locus YJL115W, strain asf1, stronger effect = lower value",0.927 (inactive)
same,normalized growth,"locus YJL129C, strain trk1, stronger effect = lower value",0.61 (active)
same,normalized growth,"locus YJL134W, strain LCB3, stronger effect = lower value",0.989 (inactive)
same,normalized growth,"locus YJL154C, strain vps35, stronger effect = lower value",0.995 (inactive)
same,normalized growth,"locus YJL164C, strain tpk1, stronger effect = lower value",0.622 (active)
same,normalized growth,"locus YJL166W, strain qcr8, stronger effect = lower value",0.735 (active)
same,normalized growth,"locus YJL168C, strain set2, stronger effect = lower value",0.987 (inactive)
same,normalized growth,"locus YJL187C, strain SWE1 (second series), stronger effect = lower value",0.731 (active)
same,normalized growth,"locus YJL187C, strain SWE1, stronger effect = lower value",0.878 (active)
same,normalized growth,"locus YJR043C, strain POL32, stronger effect = lower value",0.903 (inactive)
same,normalized growth,"locus YJR066W, strain TOR1, stronger effect = lower value",0.926 (inactive)
